High-throughput results from PubChem BioAssay.
This is a sample that favours compounds with a hit; in the whole collection about 8% have one here.
HT1080 IDH1KD tx: qHTS for induction of synthetic lethality in tumor cells producing 2HG: qHTS for the HT-1080-IDH1KD cell line. HT-1080 IDH1 knockdown viability, ATP luminescence, 48 h. Potency, µM (series often up to 46.1 µM), actives largely listed as cytotoxic. 360,000 tested, 2% active. AID 686971, 2013
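Cytotoxicity counter-line: IDH1KD HT-1080, 48 h, CellTiter-Glo. Curves classed by r2, magnitude and activity.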
MCF10A rerep: A quantitative high throughput screen for small molecules that induce DNA re-replication in MCF 10a normal breast cells. MCF 10A DNA re-replication, Hoechst nuclear intensity, 48 h. Potency, µM (series often up to 46.1 µM), actives largely listed as activators. 350,000 tested, 2.9% active; also: nearly all actives have a fitted effect of over 50% in size
HT1080-NT tox: qHTS for induction of synthetic lethality in tumor cells producing 2HG: qHTS for the HT-1080-NT fibrosarcoma cell line | 360,000 tested, 1.6% active | HT-1080-NT fibrosarcoma viability, CellTiter-Glo ATP luminescence, 48 h | Potency, µM (titrated, usually from 46.1 µM), usual class: cytotoxic;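 also: NT is the 2HG producing partner of a matched IDH1 knockdown line; nearly all actives have a fitted effect of over 55% in size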
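A 48-hour cytotoxicity screen used HT-1080-NT cells plated 2 hours before compound delivery. ATP-based CellTiter-Glo luminescence measured viability, normalized to DMSO and no-cell controls.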
KB-V1 MDR tox: qHTS assay for MDR1-selective chemotherapeutics: Primary screen using the drug-selected MDR subline cells KB-V1; Potency, µM (doses to about 46.1 µM), usual class: cytotoxic; AID 1347076, 2019; KB-V1 MDR cells viability, CellTiter-Glo, 72 h; 400,000 tested, 3.4% active; also: nearly all actives have a fitted effect of over 60% in size
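KB-V1 cells (P-gp-expressing MDR subline of KB-3-1) in phenol-red-free DMEM with 10% FBS were exposed to library compounds over a concentration series for 72 h at 37 degrees C. Viability read by CellTiter-Glo luminescence; concentration-effect curves fitted after normalization.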
SW480 rerep: A quantitative high throughput screen for small molecules that induce DNA re-replication in SW480 colon adenocarcinoma cells; SW480 DNA re-replication, Hoechst DNA content imaging, 48 h; Potency, µM (top dose mostly 46.1 µM), most hits filed as activators; AID 624297, 2012; 340,000 tested, 1.8% active; also: nearly all actives have a fitted effect of over 55% in size
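DNA re-replication was detected as more nuclei of elevated Hoechst intensity after 48 hr exposure to compound (23 nL pinned per well of 250 cells).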
KB-3-1 cytotox: qHTS assay for MDR1-selective chemotherapeutics: Primary screen using the parental adenocarcinoma cell KB-3-1 | KB-3-1 viability, CellTiter-Glo ATP luminescence, 72 h | Potency, µM (doses to about 46.1 µM), hits mostly cytotoxic | 400,000 tested, 1.4% active; also: nearly all actives have a fitted effect of over 60% in size
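KB-3-1 parental drug-naive adenocarcinoma cells in DMEM/10% FBS, incubated 72 h at 37 C with pin-transferred compounds across a concentration series. Viability by CellTiter-Glo luminescence; concentration-response curves fitted after normalization.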
Hits are given with their value; n = inactive; u = inconclusive; x = no result given; ! = not confirmed by another sample; [ ] = dose if it differs, or a comment. Calls follow the shape of the dose curve; as a rule, active = well fitted curve in the direction sought with a large enough effect; inconclusive = small, poorly fitted or top-dose-only effect, or another doubt; inactive = no such curve, though single readings can be large; an effect the other way counts as inactive or inconclusive.

SMILES	HT1080 IDH1KD tx	MCF10A rerep	HT1080-NT tox	KB-V1 MDR tox	SW480 rerep	KB-3-1 cytotox
Cc1ccc2c(c1)c1c(c(=O)n(-c3cccc(Cl)c3)c(=O)n1CC(=O)NCCC1=CCCCC1)n2C	x	x	x	n	x	n
Cc1cc(C)nc(Nc2ccccc2F)n1	n	n	n	n	23µM	n
COc1cc(C(=O)NCC(=O)N/N=C/c2cccs2)cc(OC)c1OC	n	n	n	u	n	n
O=C(NCCc1ccccc1)c1cccc([N+](=O)[O-])c1	n	n	n	18.4µM	n	n
CCOC(=O)c1cc(NC(=O)C2C3CCC(O3)C2C(=O)O)cc(C(=O)OCC)c1 (centres undefined)	u	n	n	23µM	n	n
Cc1c(C(=O)Nc2ccc3c(c2)OCCO3)oc2ccc(Br)cc12	n	n	n	20.6µM	n	n
O=C(c1ccc(CS(=O)c2ccccc2Cl)o1)N1CCN(c2ccccc2)CC1 (centres undefined)	0.52µM	u	u	u	2.6µM	1µM
COc1ccc(C(=O)CC(=O)c2ccc(C(C)(C)C)cc2)cc1	n	u	n	u	n	n
COc1ccc(-n2cc(-c3ccccc3)c3c(NN4CCOCC4)ncnc32)cc1	n	u	n	u	n	n
COc1ccc(NC(=O)CCS(=O)(=O)c2cc3c4c(c2)CCN4C(=O)CC3)cc1OC	x	x	x	n	x	n
CCc1ccc(S(=O)(=O)Nc2ccc(-c3nc4cccnc4s3)cc2)s1	n	u	n	n	n	n
CNC(=O)C1CCC(Cn2c(=O)c3sccc3n(CC(=O)N3CCCC3)c2=O)CC1 (centres undefined)	x	x	x	n	x	n
NC(=O)CCCn1c(C(=O)c2ccc(Cl)cc2)c2ccc([N+](=O)[O-])cc2[n+]1[O-]	n	n	n	u	u	u
COc1ccc(NC(=O)Nc2ccccc2F)cc1	n	n	u	18.4µM	n	u
CCc1cccc2[nH]c3cc([N+](=O)[O-])ccc3c12	n	n	n	13µM	n	u
O=C(Nc1ccc2c(c1)OCCO2)C1CCN(S(=O)(=O)c2ccc3c(c2)OCCO3)CC1	n	n	n	14.6µM	n	n
CC(C)NC(=O)C1CCC(Cn2c(=O)c3sccc3n(CC(=O)NCc3ccccc3)c2=O)CC1 (centres undefined)	x	x	x	u	x	n
CC(=O)Nc1ccc(NC(=O)CCc2nc3cccnc3n2Cc2cccs2)cc1	x	x	x	n	x	n
Oc1ccc(-c2nc3ccccn3c2NCc2ccc3c(c2)OCO3)cc1	n	n	n	u	n	n
CC(C)(CO)NCc1c(OCc2ccc(Cl)cc2)ccc2ccccc12	u	u	u	n	u	23µM
CCc1nc2ccc(C(=O)Nc3cccc(NS(C)(=O)=O)c3)cn2c1N(CC)Cc1cccc(Br)c1	u	x	23µM	u	x	u
CCN(CC)c1ccc2cc(NC(=O)CCC(=O)O)c(=O)oc2c1	n	n	n	n	n	n
O=C(CN(Cc1ccccc1)C(=O)CSc1nnc(COc2ccccc2)o1)NC1CCCC1	n	n	n	n	n	n
COc1ccc(-n2ncc3c(=O)n(CC(=O)N4CCCc5ccccc54)cnc32)cc1	n	n	n	u	n	u
O=C(NCc1ccccc1)C1CCCN(S(=O)(=O)c2cccc3nonc23)C1 (centres undefined)	n	n	n	18µM	n	n
SMILES	HT1080 IDH1KD tx	MCF10A rerep	HT1080-NT tox	KB-V1 MDR tox	SW480 rerep	KB-3-1 cytotox
COc1ccc(CNC(=O)C[C@H]2C(=O)N(Cc3ccc(OC)cc3)C[C@@H]2Cc2ccccc2)cc1	n	n	n	13µM!	n	n
Cc1cc(C)nc(NC(=O)c2ccc(Br)cc2)n1	n	n	n	n	n	n
CCc1nnc2n1N=C(c1ccc(OC)cc1)CS2	u	n	u	16µM	u	23µM
CCCOc1cccc(OCCSc2nc(C)cc(=O)[nH]2)c1	n	n	n	u	n	n
O=S(=O)(Nc1ccc(-c2ccc(N3CCCC3)nn2)cc1)c1cccc(C(F)(F)F)c1	x	x	x	n	x	n
CC1CCN(c2ccc(-c3cccc(NS(=O)(=O)c4ccc(Cl)s4)c3)nn2)CC1	x	x	x	n	x	n
O=C1C2C3C=CC(CNS(=O)(=O)c4ccccc4[N+](=O)[O-])(O3)C2C(=O)N1c1ccccc1 (centres undefined)	n	21µM	n	u	u	n
CCN(CCC(=O)O)c1ccc(/C=C/c2ccnc3ccccc23)cc1	x	x	x	n	x	n
CN1c2ccccc2N(C)C1(C)c1ccccc1	u	u	u	n	5.8µM	n
CCOC(=O)c1c(NC(=O)Cc2ccccc2)sc2c1CC(C)(C)NC2(C)C	n	n	n	n	n	n
O=C1CC(c2cccc(O)c2)c2c(nc(SCc3ccccc3F)[nH]c2=O)N1 (centres undefined)	x	x	x	n	x	n
COc1ccc(C(=O)C[n+]2ccccc2Cl)cc1	x	x	x	n	x	n
COc1c(C(=O)Nc2ccc(Cc3ccncc3)cc2)ccc2ccccc12	n	23µM	n	2.9µM	u	13µM
COC(=O)Cc1c(C)c2cc3c(c(C)c2oc1=O)OCN(CCc1ccc(OC)cc1)C3	x	x	x	n	x	n
CCC1=NN(C(=O)c2ccc(C)cc2)C(O)(c2ccc(Br)cc2)C1 (centres undefined)	n	n	n	21µM	n	n
Cc1nn2c(COc3ccc(NC(=O)C(C)C)cc3)nnc2c2ccccc12	n	n	n	n	n	n
Nc1ccc2nn(-c3ccccc3)nc2c1	n	18.4µM	n	n	14.6µM	n
c1ccc(-c2nc(N3CCN(c4ccccc4)CC3)nc(-n3ccnc3)n2)cc1	u	7.3µM	11µM	23µM	u	u
NC(=O)NC(=O)COC(=O)c1ccc(Cl)c(S(=O)(=O)N(Cc2ccccc2)c2ccc(Cl)cc2)c1	u	21µM	u	n	n	n
CC1(C)Cc2cccc(OCC(=O)Nc3ccccc3N3CCOCC3)c2O1	n	u	n	3.7µM	n	n
COc1ccc(-c2csc(NC(=O)C3CCN(c4ncnc5sc(C)c(C)c45)CC3)n2)cc1OC	u	u	5.8µM	n	n	u
CC1CCc2c(sc(Nc3nc4c(F)cccc4s3)c2C(N)=O)C1 (centres undefined)	u	7.31µM	u	n	u	n
O=C(O)CSc1cc(NS(=O)(=O)c2ccc(Cl)cc2)c2ccccc2c1O	26µM	23µM	u	u	u	u
Cc1ccc2nc(CN3CCN(C(=O)Nc4ccc(C)c(F)c4)CC3)oc2c1	x	x	x	n	x	n
O=c1[nH]c(CN(CCc2ccccc2)S(=O)(=O)c2ccc(Cl)cc2)nc2ccccc12	n	n	n	3.3µM	u	n
CCOC(=O)c1ccccc1NC(=O)CN(c1cc(C(F)(F)F)ccc1Cl)S(C)(=O)=O	x	x	x	n	x	n
O=c1oc2ccccc2cc1-c1nc2c(s1)CCc1ccccc1-2	n	u	n	n	21µM	n
CCOC(=O)c1c(C)[nH]c(C)c1C(=O)CSc1nc2ccccc2n1CC	n	n	n	n	n	n
Cc1ccc2oc(-c3ccc(C)c(NC(=O)COc4ccc(Cl)cc4C)c3)nc2c1	x	x	x	n	x	u
Clc1ccccc1OCCCCN1CCNCC1	n	20.6µM	n	n	n	n
